ChEMBL document CHEMBL3988442, “University of Dundee, Small-Polar-MMV Screening Library” (2021)
Screen size: about 38,000 compounds; about 1,200 (3.2%) showed an effect of 50% or more. The median lay at about -58%. The sample holds strong results, similar compounds and a random draw of the others, so the mix is not that of the screen.

System: Plasmodium falciparum
Experiment: Calibr Malaria Delayed Death Assay SOP
Format: functional, organism-based
Parameters: scale not given: in the data most compounds retested in dose-response had high values
Details: concentration 4.99e-06 (unit not given; other assays of the set use mol/L)

Compound | Percent Effect [%]
O=C(CCn1ccnn1)N1CCCC(n2cncn2)C1 (centres undefined) | -95.7
CC(C)n1[nH]c(=O)c2c1NC(=O)CC2c1ccncc1 (centres undefined) | -11.96
CCn1nc2c(cc1=O)CN(c1ncnc3sccc13)CC2 | 2.158
NCCc1nc(N(Cc2nccs2)C2CC2)c2ccccc2n1 | -61.5
COc1ccc(CN2C[C@@H](CN(C)C)[C@@H](CO)C2)cc1OC | -68.69
CN1CCN(CCNC(=O)C(OC2CCCC2)c2ccccc2)CC1 (centres undefined) | 38.55
O[C@H]1[C@H](NCCc2ccccn2)c2ccccc2C12CCNCC2 | -35.06
CC(O)CN1CCC(CNCc2cccc(Cl)c2)CC1 (centres undefined) | 87.41
CC(C)C(=O)N1CCN(Cc2cnn(C)c2)CC2(CC(=O)N(C)C2)C1.O=C(O)C(F)(F)F (centres undefined) | -69.27
CC(C)N1CCCC(C(=O)NCCc2csc(-c3ccncc3)n2)C1 (centres undefined) | -80.76
COc1ncnc2c1CCN(Cc1cccs1)CC2.O=C(O)C(F)(F)F | -104.3
O=C(c1cnn(-c2ccccc2Cl)c1)N1CCN(CCO)CC1 | -76.86
O=C(NCc1ccc2c(c1)OCO2)c1ccccc1C1CCNC1 (centres undefined) | -7.767
COC(=O)CCC(=O)N1CCC2(CN(Cc3cccc(Cl)c3)C2)C1 | -43.68
O=C(CNC(=O)C1CC1)Nc1c(F)cccc1Oc1ccccc1 | -53.44
CCN(c1ccsc1C(=O)N1CCSCC1)S(=O)(=O)c1ccc(Cl)cc1 | -33.89
COc1ccnc(N2CCC(OCCN3CCCCC3)C2)n1 (centres undefined) | 51.05
O=C([C@@H]1CCO[C@@H]2CCN(CC3CC3)C[C@H]21)N1CCCCO1 | -73.92
NC(=O)CS(=O)(=O)Cc1csc(-c2ccc(F)cc2)n1 | -114.2
Cn1ccnc1CN1CCC(Cn2cc(-c3ccncc3)nn2)CC1 | -74.11
CN(Cc1nccn1CC(F)(F)F)C(=O)c1ccc(F)cc1F | -38.32
COCCn1cc(CC(=O)Nc2nc[nH]n2)c2ccccc21 | -106.6
CCn1nc(C)c2nc(C(C)C)nc(NCc3ccccn3)c21 | 36.29
CC(C)N(CCNC(=O)c1[nH]nc2ccc(I)cc12)C(C)C | 86.77
CCN1CCN(CCNC(=O)c2sc(C(C)C)nc2C)CC1 | -17.43
NC(=O)C1CCN(C(=O)c2ccc(Sc3ccccn3)cc2)CC1 | -20.82
Nc1cc(C(=O)NC2CCCN(CCCc3ccccc3)C2)ccn1 (centres undefined) | -86.42

Compound | Percent Effect [%]
O=C(O)Cn1nc(C2CC2)c2c(-c3ccco3)ccnc21 | -116
Fc1ccc(C2(CNC3=NCCCN3)CCC2)cc1.I | -5.202
O=C(O)C(F)(F)F.O=C(O)C(F)(F)F.O=C(O)C(F)(F)F.c1ccc(CN2CCC3(CC2)CCN(Cc2cccs2)C3)nc1 | 53.66
O=C1CC(c2cccnc2)c2c(sc3c2CCCC3)N1 (centres undefined) | 28.11
O=C1CC(N2CCN(c3ccc(F)cc3)CC2)C(=O)N1Cc1cccs1 (centres undefined) | -39.99
Cc1cc(C)c2cc(CNC3CCCCC3)c3nn(C)c(=O)n3c2c1 | 78.75
CC(C)(C(=O)NCC1CCN(Cc2cccnc2)C1)c1ccccc1 (centres undefined) | 51.87
Cc1nn(C)c(N(C)C)c1CNC1CCOc2c(F)cccc21 (centres undefined) | -94.95
Cc1nc(N2CCCC2)nc2c1CCN(C(=O)N(C)C)CC2 | -58.26
O=C(NCC1(O)CCOC1)NCC1(c2ccccc2Cl)CC1 (centres undefined) | 1.417
COc1c(C)cnc(CSc2nnc(NC3CC3)s2)c1C | -80.23
CC(=O)NCC(=O)N1CCCC(C(=O)c2ccc(C(C)(C)C)cc2)C1 (centres undefined) | -127.3
Cc1nc[nH]c1CN1CCN(C(=O)CN2CCCC2)[C@H]2CS(=O)(=O)C[C@H]21 | -125.3
COCCN1CCC2(CC1)CC(NCc1cncn1C)c1ccccc12.O=C(O)C(F)(F)F.O=C(O)C(F)(F)F (centres undefined) | -24.3
Cc1cc(N(Cc2ccccn2)C2CC2)n2nc(C(F)(F)F)nc2n1 | -69.19
Cc1cccc(C(=O)Nc2cccc3c2CCCC3)n1 | -261.8
Cc1cccc(NC(=O)[C@@H]2CCCN2Cc2nc(C)c(C)o2)n1 | -28.43
CCSc1ccccc1C(=O)NCCN1CCC(c2cccs2)CC1 | 28.22
Cc1cc(CS(=O)(=O)NC2CCCCC2)on1 | -56.68
Cc1cc2n(n1)CC(CNC1CCN(Cc3ccccn3)CC1)CN2 (centres undefined) | -56.82
Cc1noc(C)c1CN1C[C@H](OCC2CC2)[C@H]2COC[C@H]21.O=C(O)C(F)(F)F | -59.49
COc1ccsc1C(=O)NCCN1CCOCC1 | -115.8
O=C(NCc1cccnc1N1CCCC(O)C1)c1ccsc1 (centres undefined) | -31.1
O=S(=O)(CC1CCCCO1)Nc1c(F)cccc1-n1cccn1 (centres undefined) | -6.246
O=C1N(Cc2ccc(F)c(F)c2)CCCC1(O)CNCC1CCCCC1 (centres undefined) | 73.06
CCOc1cncc(N2CCN(c3ccccc3F)CC2)n1 | -93.07
CN(C)c1ccc(CNC2=NCCCN2)cc1.I | -57.09
